PubChem BioAssay AID2589 (National Center for Advancing Translational Sciences (NCATS), 2010)
The source made the active and inactive calls. Calls follow the shape of the dose curve; as a rule, active = well fitted curve in the direction sought with a large enough effect; inactive = no such curve, though single readings can be large or run the other way.

Biological target: Lysosomal acid glucosylceramidase (Homo sapiens) (UniProt P04062)
Experiment: qHTS Assay for Inhibitors and Activators of N370S glucocerebrosidase as a Potential Chaperone Treatment of Gaucher Disease: Chaperone Activity in Non-Gauche Fibroblasts After Multi-day Incubation with Compound
Settings: Wild-type fibroblasts, GC immunofluorescence, 5-day incubation
Description: NIH Chemical Genomics Center [NCGC] NIH Molecular Libraries Probe Production Centers Network [MLPCN] MLPCN Grant: MH086442-01 Assay Submitter (PI): Wei Zheng Glucocerebrosidase (GC) catalyzes the hydrolysis of beta-glucocerebroside to glucose and ceramide in lysosomes. Mutations in the glucocerebrosidase gene result in Gaucher disease, an autosomal recessive lysosomal storage disorder. Many of the mutations encountered in patients with Gaucher disease are missense alterations that may cause misfolding, decreased stability and/or mistrafficking of this lysosomal protein. […] These inhibitors include iminosugar analogs and three non-iminosugar inhibitors identified from a previous HTS of 62,000 compounds with the wild type recombinant enzyme. However, the enhancement of enzyme activity by the chaperone action of an enzyme inhibitor must be balanced against the direct inhibition of the enzyme. An enzyme activator could also function as a chaperone by binding to the enzyme and helping to correct its misfolding and mistrafficking. […] This assay attempts to quantitate translocated glucocerebrosidase protein in patient-derived fibroblasts following extended compound incubation. […]
NCGC Assay Protocol Summary: 1. […] Visualized using a fluorescence microscope and the intensity of fluorescence in the selected areas were calculated. […]

Lysosomal acid glucosylceramidase (Homo sapiens), sequence (P04062 whole entry, looked up): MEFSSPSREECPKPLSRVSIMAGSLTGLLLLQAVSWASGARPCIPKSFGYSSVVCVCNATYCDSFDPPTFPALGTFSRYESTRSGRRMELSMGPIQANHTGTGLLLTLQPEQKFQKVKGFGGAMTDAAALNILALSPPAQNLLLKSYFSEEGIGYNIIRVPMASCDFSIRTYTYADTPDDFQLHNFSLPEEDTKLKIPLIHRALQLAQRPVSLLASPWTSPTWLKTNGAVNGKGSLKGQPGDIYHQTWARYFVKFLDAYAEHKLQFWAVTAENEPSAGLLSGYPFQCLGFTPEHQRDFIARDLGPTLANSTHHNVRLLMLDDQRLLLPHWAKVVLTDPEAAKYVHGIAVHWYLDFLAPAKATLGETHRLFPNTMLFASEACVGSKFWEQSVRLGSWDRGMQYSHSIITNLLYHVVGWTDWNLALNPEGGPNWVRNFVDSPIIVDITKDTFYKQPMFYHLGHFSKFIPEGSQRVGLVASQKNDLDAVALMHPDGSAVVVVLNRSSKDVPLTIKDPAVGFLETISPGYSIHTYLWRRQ

SMILES	Potency
S=C(NCCCc1cnc[nH]1)NCCCN(Cc1ccc(Cl)c(Cl)c1)c1ccc(Br)cn1	708 nM (active)
O=S(=O)(c1ccc2ccccc2c1)N1CCN(c2nc(-c3cccs3)nc3ccccc23)CC1	1260 nM (active)
